Assay results published in the supplement of paper PMC11732987, “Enantioselective OTUD7B fragment discovery through chemoproteomics screening and high-throughput optimisation” (Communications Chemistry, 2025).

Tests used:
Assay in all cases: log2 ratio of Biotin-Ahx-Ub-VS probe labelling (fragment/DMSO); higher = less target engagement (more negative = stronger competition), active = hit call of the paper (q ≤ 0.05, log2 ratio ≤ -1)
Conditions in all cases: compound concentration: 200 uM; treatment time: 3 h
USP42 = target: T1, USP42 (UniProt Q9H9J4)
T1 sequence (whole entry): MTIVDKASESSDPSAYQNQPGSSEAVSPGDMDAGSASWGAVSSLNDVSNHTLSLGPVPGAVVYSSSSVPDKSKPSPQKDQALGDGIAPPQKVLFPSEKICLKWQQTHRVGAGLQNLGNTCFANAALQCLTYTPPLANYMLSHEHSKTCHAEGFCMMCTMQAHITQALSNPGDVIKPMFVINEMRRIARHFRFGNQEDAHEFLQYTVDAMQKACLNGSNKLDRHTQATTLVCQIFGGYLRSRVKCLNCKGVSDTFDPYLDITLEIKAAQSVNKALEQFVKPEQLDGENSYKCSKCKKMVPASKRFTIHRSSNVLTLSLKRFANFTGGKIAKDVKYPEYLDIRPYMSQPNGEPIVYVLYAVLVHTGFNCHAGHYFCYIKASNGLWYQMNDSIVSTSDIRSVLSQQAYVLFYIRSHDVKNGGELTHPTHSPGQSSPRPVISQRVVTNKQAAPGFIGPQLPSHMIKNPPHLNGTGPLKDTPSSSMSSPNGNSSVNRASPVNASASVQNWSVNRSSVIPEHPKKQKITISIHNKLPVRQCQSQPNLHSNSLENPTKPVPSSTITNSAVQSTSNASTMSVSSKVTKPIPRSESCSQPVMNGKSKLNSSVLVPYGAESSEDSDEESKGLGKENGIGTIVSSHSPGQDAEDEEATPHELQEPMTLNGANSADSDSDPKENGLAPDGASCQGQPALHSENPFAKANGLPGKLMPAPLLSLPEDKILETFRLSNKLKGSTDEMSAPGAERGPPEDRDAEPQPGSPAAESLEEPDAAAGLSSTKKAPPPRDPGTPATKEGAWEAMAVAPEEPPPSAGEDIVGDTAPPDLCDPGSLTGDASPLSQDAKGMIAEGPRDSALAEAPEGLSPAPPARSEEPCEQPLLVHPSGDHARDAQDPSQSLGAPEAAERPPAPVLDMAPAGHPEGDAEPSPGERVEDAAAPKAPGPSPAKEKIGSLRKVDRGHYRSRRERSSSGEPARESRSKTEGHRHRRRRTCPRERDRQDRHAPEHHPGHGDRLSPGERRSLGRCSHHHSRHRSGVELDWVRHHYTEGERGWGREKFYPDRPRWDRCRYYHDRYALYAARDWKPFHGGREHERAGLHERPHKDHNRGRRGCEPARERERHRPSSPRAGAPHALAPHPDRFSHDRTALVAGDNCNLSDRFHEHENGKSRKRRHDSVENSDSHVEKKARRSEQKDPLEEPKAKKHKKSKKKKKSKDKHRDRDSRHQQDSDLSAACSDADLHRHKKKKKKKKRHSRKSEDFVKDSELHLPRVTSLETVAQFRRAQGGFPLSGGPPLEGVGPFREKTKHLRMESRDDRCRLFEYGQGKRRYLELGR
In short: (§1)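 The table lists average log2 ratios of fragment over vehicle, from an unpaired t-test on global-median-normalised Spectronaut label-free quantities. Proteins with ≥2 unique peptides were used. Samples were HEK293T lysate (495 µg) treated in triplicate with fragment at 200 µM or vehicle for 3 h, then with Biotin-Ahx-Ub-VS (0.5 µM final) for 1 h, with labelled DUBs NeutrAvidin-enriched and run by diaPASEF LC-MS/MS.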

USP46 = USP46 (UniProt P62068)
In short: as §1

USP47 = target: T2, USP47 (UniProt Q96K76)
T2 sequence (whole entry): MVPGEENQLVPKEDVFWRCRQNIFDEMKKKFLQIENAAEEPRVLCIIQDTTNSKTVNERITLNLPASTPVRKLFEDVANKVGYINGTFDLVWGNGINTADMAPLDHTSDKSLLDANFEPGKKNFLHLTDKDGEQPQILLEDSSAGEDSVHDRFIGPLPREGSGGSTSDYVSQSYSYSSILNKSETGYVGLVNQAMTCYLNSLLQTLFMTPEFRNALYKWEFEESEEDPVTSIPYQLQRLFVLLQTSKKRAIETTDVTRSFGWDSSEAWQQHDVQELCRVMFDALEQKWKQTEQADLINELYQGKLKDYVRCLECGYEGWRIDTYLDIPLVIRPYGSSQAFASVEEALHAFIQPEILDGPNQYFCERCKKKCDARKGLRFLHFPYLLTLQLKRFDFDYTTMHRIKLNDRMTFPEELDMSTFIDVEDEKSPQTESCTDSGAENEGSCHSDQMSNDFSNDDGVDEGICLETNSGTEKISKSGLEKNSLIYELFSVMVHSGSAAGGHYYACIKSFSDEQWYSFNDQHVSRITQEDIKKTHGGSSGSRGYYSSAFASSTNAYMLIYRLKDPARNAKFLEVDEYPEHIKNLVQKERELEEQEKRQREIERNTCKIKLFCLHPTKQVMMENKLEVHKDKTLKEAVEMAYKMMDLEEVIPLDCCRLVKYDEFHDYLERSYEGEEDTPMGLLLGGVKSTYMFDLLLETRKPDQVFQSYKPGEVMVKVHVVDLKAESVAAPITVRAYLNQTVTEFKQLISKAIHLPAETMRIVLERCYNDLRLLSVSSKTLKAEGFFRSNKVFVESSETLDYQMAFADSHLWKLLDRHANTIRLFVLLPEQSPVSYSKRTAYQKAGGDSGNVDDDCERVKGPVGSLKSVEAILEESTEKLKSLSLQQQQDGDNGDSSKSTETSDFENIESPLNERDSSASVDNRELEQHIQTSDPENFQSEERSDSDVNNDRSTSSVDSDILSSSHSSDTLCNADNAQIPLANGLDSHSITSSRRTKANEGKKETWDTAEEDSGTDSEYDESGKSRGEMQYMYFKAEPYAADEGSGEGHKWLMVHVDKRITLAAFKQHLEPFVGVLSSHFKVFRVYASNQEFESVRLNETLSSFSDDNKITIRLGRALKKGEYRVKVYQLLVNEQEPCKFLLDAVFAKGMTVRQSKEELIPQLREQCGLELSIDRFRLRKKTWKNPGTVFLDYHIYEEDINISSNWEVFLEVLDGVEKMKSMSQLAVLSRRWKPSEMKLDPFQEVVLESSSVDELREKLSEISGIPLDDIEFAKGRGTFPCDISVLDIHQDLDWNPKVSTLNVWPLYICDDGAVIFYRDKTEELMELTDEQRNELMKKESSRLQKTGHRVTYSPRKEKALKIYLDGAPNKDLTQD
In short: as §1

USP48 = target: T3, USP48 (UniProt Q86UV5)
T3 sequence (whole entry): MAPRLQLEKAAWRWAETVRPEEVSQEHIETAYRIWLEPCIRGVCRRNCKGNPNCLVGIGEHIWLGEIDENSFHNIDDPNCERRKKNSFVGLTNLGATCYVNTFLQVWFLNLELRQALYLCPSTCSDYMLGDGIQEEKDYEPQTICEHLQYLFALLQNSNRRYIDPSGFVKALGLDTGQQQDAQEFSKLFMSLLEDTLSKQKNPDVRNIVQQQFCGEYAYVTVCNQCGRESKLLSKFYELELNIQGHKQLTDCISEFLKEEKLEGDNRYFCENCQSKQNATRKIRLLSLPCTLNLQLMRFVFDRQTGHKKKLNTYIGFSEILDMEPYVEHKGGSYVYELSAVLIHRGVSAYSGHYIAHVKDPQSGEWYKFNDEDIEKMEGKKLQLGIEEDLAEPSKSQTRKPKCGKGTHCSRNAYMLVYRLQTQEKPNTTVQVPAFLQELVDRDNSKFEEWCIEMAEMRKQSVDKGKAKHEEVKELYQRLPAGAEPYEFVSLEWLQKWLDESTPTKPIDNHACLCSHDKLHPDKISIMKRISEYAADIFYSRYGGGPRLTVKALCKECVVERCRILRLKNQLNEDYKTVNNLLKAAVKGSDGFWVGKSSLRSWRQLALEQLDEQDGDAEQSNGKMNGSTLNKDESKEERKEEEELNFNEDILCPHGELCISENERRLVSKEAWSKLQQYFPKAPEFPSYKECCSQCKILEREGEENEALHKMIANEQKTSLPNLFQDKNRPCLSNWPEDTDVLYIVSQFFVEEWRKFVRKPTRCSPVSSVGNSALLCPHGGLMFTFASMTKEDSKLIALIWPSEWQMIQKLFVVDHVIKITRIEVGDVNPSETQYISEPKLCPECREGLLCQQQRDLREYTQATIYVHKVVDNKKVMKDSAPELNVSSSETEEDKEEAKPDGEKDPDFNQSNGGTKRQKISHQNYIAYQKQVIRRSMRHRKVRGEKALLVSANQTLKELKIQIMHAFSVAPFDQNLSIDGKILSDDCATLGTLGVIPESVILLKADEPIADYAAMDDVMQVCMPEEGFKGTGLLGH
In short: as §1

USP5 = target: T4, USP5 (UniProt P45974)
T4 sequence (whole entry): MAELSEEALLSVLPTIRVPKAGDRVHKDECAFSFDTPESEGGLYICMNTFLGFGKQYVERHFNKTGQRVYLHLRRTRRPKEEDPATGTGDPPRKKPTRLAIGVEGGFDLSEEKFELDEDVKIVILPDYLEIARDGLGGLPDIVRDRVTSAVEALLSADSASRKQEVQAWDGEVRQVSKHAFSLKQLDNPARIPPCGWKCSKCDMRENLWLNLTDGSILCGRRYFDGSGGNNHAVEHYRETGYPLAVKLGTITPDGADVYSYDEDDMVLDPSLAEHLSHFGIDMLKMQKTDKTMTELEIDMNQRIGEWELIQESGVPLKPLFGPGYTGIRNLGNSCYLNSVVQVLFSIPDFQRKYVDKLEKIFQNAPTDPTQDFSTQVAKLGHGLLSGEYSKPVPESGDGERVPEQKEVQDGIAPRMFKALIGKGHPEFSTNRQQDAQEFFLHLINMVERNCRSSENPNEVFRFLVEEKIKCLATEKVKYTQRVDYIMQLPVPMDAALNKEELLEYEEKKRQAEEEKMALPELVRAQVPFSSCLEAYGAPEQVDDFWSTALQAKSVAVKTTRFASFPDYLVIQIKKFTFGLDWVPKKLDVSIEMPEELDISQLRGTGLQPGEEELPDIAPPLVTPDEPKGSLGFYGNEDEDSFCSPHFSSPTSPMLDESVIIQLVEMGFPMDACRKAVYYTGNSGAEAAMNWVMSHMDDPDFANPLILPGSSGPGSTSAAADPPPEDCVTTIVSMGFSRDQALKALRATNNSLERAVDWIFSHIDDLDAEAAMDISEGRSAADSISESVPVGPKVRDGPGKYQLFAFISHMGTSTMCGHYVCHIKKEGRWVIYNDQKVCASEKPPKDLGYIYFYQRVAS
In short: as §1

USP54 = USP54 (UniProt Q70EL1)
In short: as §1

USP7 = USP7 (UniProt Q93009)
In short: as §1

USP8 = target: T5, USP8 (UniProt P40818)
T5 sequence (whole entry): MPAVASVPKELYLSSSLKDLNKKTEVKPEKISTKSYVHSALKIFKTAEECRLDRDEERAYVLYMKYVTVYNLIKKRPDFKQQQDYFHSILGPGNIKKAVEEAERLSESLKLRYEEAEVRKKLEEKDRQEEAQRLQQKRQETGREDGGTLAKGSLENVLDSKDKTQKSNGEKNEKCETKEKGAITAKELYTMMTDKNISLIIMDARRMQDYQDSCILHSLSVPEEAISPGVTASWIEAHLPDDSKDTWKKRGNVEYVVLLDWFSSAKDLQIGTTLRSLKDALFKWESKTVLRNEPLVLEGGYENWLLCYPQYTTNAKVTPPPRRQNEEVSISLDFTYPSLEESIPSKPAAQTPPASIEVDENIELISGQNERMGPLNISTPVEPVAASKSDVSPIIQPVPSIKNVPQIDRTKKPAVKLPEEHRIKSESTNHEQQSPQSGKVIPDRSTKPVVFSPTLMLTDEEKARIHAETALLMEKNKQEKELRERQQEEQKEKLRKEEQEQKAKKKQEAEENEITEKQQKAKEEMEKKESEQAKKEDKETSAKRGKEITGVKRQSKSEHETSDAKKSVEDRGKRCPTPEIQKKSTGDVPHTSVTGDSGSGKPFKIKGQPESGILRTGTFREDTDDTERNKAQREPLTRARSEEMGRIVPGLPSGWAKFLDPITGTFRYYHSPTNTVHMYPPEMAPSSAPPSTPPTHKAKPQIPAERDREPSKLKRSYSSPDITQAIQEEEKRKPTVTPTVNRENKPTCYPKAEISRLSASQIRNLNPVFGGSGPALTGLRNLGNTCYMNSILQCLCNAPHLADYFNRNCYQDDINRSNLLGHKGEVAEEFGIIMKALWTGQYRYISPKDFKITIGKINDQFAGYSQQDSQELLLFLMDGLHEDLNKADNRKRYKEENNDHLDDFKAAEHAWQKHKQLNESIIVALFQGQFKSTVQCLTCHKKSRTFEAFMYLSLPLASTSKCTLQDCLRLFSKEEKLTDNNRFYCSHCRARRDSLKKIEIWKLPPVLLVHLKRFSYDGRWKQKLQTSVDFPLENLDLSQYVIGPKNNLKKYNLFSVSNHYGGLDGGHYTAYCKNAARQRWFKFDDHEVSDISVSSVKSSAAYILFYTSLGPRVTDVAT
In short: as §1

USP9X = USP9X (UniProt Q93008)
In short: as §1

UniProt O00487 = target: UniProt O00487
In short: as §1

Measured: log2 ratio of Biotin-Ahx-Ub-VS probe labelling

USP46, sequence (P62068 whole entry): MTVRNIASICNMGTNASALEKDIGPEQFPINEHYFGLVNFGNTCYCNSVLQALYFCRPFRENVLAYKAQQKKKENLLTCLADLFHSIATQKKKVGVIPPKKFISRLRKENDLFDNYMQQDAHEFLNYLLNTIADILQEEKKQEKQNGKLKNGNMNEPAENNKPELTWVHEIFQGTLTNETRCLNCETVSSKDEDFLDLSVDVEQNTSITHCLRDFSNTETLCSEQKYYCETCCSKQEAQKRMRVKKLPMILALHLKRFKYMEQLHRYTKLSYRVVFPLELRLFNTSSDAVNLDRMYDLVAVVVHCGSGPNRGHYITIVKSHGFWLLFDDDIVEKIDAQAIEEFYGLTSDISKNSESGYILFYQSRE
USP54, sequence (Q70EL1 whole entry): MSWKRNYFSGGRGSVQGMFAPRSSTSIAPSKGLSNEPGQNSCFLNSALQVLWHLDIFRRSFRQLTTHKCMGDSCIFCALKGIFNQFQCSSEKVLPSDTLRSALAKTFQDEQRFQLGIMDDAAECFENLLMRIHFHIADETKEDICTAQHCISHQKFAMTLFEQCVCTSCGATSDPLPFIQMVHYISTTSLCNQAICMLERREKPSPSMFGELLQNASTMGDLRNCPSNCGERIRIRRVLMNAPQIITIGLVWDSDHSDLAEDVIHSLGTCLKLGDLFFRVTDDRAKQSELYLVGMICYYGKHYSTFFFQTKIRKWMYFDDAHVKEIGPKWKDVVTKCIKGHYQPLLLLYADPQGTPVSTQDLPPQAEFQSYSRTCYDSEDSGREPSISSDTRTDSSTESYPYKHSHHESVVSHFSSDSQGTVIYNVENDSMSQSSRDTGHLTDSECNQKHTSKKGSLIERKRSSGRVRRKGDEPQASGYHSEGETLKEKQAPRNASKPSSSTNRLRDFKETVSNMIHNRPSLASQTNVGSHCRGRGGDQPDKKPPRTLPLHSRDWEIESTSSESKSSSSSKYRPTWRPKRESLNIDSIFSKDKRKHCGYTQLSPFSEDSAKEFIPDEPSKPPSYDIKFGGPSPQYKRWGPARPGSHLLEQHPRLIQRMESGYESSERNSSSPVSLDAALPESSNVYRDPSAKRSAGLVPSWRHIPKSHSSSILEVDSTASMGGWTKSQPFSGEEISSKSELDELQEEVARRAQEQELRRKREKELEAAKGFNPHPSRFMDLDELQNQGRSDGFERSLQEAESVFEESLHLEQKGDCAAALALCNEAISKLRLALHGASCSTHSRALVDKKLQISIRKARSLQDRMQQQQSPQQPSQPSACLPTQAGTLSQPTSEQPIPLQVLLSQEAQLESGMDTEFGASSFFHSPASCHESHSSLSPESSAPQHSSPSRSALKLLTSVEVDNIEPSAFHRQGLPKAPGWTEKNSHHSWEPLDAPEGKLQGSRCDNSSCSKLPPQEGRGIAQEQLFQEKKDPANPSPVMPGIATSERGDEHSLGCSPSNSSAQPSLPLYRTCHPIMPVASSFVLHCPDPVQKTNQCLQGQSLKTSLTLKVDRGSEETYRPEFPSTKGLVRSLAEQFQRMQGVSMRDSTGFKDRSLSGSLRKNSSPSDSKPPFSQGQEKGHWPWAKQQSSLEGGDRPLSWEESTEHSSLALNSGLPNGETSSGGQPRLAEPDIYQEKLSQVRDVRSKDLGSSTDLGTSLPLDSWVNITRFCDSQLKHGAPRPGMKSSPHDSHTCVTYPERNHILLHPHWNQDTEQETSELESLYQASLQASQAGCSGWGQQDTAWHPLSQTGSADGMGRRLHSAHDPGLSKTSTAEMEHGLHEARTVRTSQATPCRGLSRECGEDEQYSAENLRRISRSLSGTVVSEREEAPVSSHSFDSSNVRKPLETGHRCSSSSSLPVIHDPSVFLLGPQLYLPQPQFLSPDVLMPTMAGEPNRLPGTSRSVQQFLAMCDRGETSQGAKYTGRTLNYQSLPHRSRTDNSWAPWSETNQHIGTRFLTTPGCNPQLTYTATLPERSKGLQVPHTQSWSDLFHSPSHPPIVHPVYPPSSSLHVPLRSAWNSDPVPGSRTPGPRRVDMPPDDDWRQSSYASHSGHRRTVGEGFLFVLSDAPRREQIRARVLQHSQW
UniProt O00487, sequence (O00487 whole entry): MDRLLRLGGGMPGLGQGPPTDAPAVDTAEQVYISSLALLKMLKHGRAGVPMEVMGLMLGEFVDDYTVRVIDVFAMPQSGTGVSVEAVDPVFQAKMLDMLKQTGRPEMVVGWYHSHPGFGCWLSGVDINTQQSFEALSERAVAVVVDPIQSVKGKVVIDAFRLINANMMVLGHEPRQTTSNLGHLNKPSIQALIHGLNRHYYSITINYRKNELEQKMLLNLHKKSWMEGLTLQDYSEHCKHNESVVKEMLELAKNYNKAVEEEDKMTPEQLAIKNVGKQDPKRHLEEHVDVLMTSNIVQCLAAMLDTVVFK
USP9X, sequence (Q93008 whole entry): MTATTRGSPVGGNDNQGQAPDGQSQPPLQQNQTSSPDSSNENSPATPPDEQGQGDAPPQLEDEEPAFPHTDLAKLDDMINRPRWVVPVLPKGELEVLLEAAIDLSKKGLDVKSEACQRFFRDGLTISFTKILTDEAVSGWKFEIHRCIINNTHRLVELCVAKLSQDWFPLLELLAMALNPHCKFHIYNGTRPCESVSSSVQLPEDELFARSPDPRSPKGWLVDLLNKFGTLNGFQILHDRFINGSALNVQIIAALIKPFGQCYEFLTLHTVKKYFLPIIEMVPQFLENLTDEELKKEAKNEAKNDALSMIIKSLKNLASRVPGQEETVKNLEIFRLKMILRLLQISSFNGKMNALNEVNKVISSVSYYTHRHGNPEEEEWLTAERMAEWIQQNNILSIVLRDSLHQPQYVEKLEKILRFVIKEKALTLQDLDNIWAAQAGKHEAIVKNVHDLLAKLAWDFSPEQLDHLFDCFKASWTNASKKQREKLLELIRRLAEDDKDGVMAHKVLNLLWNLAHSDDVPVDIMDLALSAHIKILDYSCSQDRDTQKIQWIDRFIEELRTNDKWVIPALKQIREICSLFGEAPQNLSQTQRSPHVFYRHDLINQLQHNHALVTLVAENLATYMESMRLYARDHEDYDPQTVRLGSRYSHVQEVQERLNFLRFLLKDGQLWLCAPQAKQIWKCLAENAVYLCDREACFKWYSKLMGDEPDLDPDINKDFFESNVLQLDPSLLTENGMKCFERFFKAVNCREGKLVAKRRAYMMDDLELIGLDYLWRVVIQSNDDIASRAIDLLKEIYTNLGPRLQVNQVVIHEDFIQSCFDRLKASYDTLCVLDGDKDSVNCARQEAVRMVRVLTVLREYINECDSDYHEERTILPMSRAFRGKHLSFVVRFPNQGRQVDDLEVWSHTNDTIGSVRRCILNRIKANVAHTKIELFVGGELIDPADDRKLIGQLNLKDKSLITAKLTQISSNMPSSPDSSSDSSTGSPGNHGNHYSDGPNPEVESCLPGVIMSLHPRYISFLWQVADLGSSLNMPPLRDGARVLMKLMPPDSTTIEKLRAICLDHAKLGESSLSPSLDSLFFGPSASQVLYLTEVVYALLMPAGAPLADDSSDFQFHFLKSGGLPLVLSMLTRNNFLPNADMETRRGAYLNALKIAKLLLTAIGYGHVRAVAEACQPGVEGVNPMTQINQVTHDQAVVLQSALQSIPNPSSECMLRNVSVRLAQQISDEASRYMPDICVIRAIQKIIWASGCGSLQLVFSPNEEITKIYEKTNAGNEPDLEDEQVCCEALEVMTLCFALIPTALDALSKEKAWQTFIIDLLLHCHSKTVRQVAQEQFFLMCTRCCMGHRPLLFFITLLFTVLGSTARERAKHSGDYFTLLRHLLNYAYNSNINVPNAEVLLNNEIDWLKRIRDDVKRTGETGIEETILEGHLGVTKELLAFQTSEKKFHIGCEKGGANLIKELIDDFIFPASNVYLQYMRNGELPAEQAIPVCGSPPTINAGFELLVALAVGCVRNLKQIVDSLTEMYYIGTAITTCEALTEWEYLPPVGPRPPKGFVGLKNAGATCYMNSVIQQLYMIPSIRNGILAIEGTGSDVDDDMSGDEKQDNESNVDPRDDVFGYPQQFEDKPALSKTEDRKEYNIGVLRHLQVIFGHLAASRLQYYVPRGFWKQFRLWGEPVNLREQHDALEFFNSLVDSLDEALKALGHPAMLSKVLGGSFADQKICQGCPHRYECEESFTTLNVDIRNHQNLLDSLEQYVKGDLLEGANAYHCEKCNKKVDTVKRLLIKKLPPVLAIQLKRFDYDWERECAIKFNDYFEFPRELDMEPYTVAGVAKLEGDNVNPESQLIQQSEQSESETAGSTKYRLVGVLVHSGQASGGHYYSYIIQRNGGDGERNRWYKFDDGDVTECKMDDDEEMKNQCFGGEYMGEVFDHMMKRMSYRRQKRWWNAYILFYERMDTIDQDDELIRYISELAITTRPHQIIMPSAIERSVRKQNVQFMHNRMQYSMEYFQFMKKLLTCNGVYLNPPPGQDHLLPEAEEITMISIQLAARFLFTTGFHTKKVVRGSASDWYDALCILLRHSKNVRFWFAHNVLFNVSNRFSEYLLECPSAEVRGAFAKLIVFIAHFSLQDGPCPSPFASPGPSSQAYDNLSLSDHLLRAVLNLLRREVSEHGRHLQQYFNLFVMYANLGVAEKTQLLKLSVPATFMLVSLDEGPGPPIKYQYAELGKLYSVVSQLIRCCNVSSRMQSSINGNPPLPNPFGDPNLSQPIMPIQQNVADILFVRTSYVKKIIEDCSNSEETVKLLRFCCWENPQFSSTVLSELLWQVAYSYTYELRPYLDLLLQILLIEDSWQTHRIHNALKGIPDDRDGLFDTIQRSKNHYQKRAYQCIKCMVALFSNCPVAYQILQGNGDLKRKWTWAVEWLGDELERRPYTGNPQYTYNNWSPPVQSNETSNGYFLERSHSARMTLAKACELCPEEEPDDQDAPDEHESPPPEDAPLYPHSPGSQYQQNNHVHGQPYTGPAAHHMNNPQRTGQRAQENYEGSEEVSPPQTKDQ

O=C(CCl)NC1(c2ccc3c(c2)OCCO3)CCCC1
inactive: USP42 -0.0517 | USP46 -0.105 | USP47 -0.898 | USP48 -0.261 | USP5 0.179 | USP54 1.09 | USP7 -0.305 | USP8 -0.374 | USP9X -0.378 | UniProt O00487 -0.176
